m-calpain inh: inhibitors of pig calpain II; purified calpain II, fluorogenic peptide substrate, 30 min; inhibition, % at 16 µM; hit rate 0.37% among 220,000;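 active means inhibition above about 50%, limit read from the data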
TNF necrop inh: TNF-alpha cell death inhibition in Jurkat FADD-/- cells | Jurkat FADD-/- TNF necroptosis rescue, ATP luminescence, 24 h; 0 = TNF only, 100 = no-TNF cells | hit rate 0.068% among 220,000 | AID 463075 | activation (protection from cell death), % at 10 µM;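 active means activation, meaning protection from cell death, of at least 50% relative to plate controls; inactive means activation below 50%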;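 further: necroptosis triggered by 40 ng/mL TNF-alpha added together with compound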
Mcl1-Noxa inh: disrupts binding of human Mcl-1 to Noxa peptide | TR-FRET Mcl-1/Noxa peptide binding, 2 h | inhibition, % at 21.7 µM | hit rate 1.5% among 220,000 | AID 1022;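 active means compounds that cut the protein-peptide binding signal by more than 50% relative to plate controls in a single-dose test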;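 further: His-tagged Mcl-1 with rhodamine Noxa BH3 peptide and terbium anti-His antibody; 0% = Mcl-1 plus Noxa peptide wells and 100% = peptide-only wells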
Target sequence (Q07820 whole entry, looked up): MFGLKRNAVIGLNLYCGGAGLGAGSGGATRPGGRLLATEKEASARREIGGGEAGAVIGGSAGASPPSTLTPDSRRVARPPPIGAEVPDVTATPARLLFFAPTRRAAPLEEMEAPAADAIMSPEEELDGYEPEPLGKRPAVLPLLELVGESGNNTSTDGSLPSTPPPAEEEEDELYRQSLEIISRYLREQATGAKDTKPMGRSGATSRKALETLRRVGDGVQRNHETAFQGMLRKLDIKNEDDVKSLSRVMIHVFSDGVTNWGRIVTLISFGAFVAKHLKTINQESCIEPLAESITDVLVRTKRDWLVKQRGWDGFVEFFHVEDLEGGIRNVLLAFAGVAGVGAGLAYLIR
Mcl1-Bid inh: Mcl-1/Bid interaction inhibition. Q07820. TR-FRET Mcl-1/Bid-Dy647 peptide binding, 1536-well. inhibition, % at 21.7 µM. hit rate 0.97% among 220,000. AID 1021;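 active means compounds that cut the binding signal by more than half at the single screening dose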;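 further: His-tagged Mcl-1 with europium anti-His antibody binding Bid BH3 peptide; 0% = Mcl-1 plus peptide wells and 100% = peptide-only wells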
L929 necroptosis: blocks zVAD induced death of L929 cells; L929 zVAD necroptosis rescue, ATP luminescence, 24 h; with zVAD 60 µM; viability rescue, % at 10 µM; hit rate 0.38% among 220,000; AID 1377;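 active means activation, scaled between plate controls, above about 75%, limit read from the data; inactive means activation under that limit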;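 further: 0% = zVAD with DMSO and 100% = DMSO alone without zVAD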
Bim-Mcl-1: human Bim-Mcl-1 interaction inhibition; Q07820; hit rate 0.1% among 190,000; AID 1009; inhibition, % at 10 µM; Bead-based flow cytometry, Bim peptide-Mcl-1 binding; in the data active means inhibition above about 40%;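 further: 0% = no compound tracer wells and 100% = peptide blocker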
Active calls of the source: *; i = inactive; nt = not tested or not shown. Rows were chosen to be rich in hits. Some 2.8% of all compounds tested hit in one or more screens of this group.

SMILES | m-calpain inh | TNF necrop inh | Mcl1-Noxa inh | Mcl1-Bid inh | L929 necroptosis | Bim-Mcl-1
O=C1CC2C(=O)NCCN2C(=NC(=O)c2ccc(Cl)cc2)N1 (centres undefined) | 92.0* | 1.4 | 6.5 | -12.9 | -0.8 | -1.0
Cc1ccc(N=Nc2c(N)[nH]n3c(=O)cc(-c4ccccc4)nc23)cc1 | -120.6 | -5.1 | 81.1* | 76.5* | -0.3 | 0.0
Cc1ccc2c(CC(=O)OCc3csc(C)n3)coc2c1 | -8.3 | -0.9 | 13.6 | -10.2 | -0.1 | -4.0
O=S1(=O)c2ccccc2N=NN1Cc1ccc(Cl)c(Cl)c1 | -20.9 | -1.5 | 77.4* | 48.1 | -0.4 | -3.0
O=C(OCn1nnc2ccccc2c1=O)C1CCCCC1 | 12.9 | -2.2 | 53.6* | -16.9 | 0.0 | 0.0
CC1CCC2(CC1)NC(=O)N(CC(=O)Nc1ccc3c(c1)OCCO3)C2=O (centres undefined) | 7.2 | 1.1 | -7.9 | -3.8 | 2.9 | -2.0
CCn1c(SCC(=O)Nc2ccc3c(c2)oc2ccccc23)nnc1-c1ccc(N)cc1 | -88.9 | -4.2 | 55.8* | 58.3* | -1.2 | 2.0
CN(C)c1nc(N)nc(N(c2ccccc2)c2ccccc2)n1 | -9.0 | -0.9 | 0.6 | 8.4 | 0.8 | 0.0
C#CCn1cc(C=C2C(=O)c3ccccc3C2=O)c2ccccc21 | -11.8 | -1.4 | 54.7* | i | 0.1 | 25.0
O=C(O)C(Cc1ccccc1)N1C(=O)/C(=C/c2cccc3ccccc23)SC1=S (centres undefined) | 56.3* | -2.5 | 78.2* | 91.0* | -0.4 | 4.0
N#Cc1c(-c2ccccc2)nc(-c2ccccc2)nc1N1CCOCC1 | -36.5 | 1.1 | 23.8 | 50.9* | 0.5 | -1.0
Cc1nnc(NC(=O)C2(c3ccccc3)CCOCC2)s1 | -14.6 | -0.5 | 2.7 | -10.5 | -0.2 | -1.0
CCN(CC)S(=O)(=O)c1cccc(-c2nnc(SCC(=O)NC3CCCCCCC3)n2N)c1 | 19.2 | -0.2 | 11.1 | -3.2 | -0.1 | -3.0
CC(SCCc1ccccn1)C(=O)O (centres undefined) | -29.5 | 2.3 | 12.8 | -13.3 | 3.6 | -5.0
CC1=C/C(=C\c2ccc(Br)o2)C(=O)O1 | -4.0 | -0.3 | 71.2* | -4.6 | 0.2 | -6.0
Clc1ccc(-c2nnc3sc(-c4ccc(Br)o4)nn23)c(Cl)c1 | -29.8 | -1.9 | 2.2 | -24.2 | -0.4 | -3.0
Cc1ccc(OCc2cn3cccnc3n2)cc1 | 6.6 | 0.4 | 37.8 | 5.8 | -0.5 | 2.0
COc1cc(-c2noc(-c3cccs3)n2)cc(OC)c1OC | 12.5 | -0.9 | 4.6 | -3.5 | 0.3 | -2.0
Nn1c(COc2ccc(Cl)cc2)nc2ccccc2c1=O | -5.0 | -0.3 | 12.9 | -20.2 | 1.2 | -3.0
N#C/C(=N\Nc1ccccc1F)c1nc(-c2ccccc2)cs1 | -48.5 | -0.3 | 2.6 | 3.6 | 0.5 | 0.0
CN(CCO)S(=O)(=O)c1ccc2c(c1)C(=NO)c1cc(S(=O)(=O)N(C)CCO)ccc1-2 | -144.8 | 2.1 | 39.3 | 83.1* | 12.4 | 5.0
CCOc1ccc(NC(=O)COn2nnc3ccc(S(=O)(=O)N4CCOCC4)cc32)cc1 | 17.0 | 0.6 | 70.7* | -10.2 | 0.6 | -1.0
COc1ccc(-n2c(SCCC#N)nnc2-c2cc(Cl)ccc2OC)cc1Cl | -15.6 | -15.3 | -108.8 | -26.0 | -0.1 | -3.0
CCOc1ccc(-c2nc(N)ncc2-c2ccccc2)c(O)c1 | -17.5 | 0.7 | 25.6 | 50.9* | 34.5 | -2.0
S=c1[nH]nc(Cc2noc3ccccc23)n1-c1ccc(Cl)cc1 | 13.2 | -1.1 | 16.4 | 54.4* | 0.1 | -4.0
SMILES | m-calpain inh | TNF necrop inh | Mcl1-Noxa inh | Mcl1-Bid inh | L929 necroptosis | Bim-Mcl-1
Cc1cc(NC(=O)CSc2ncnc3sccc23)no1 | 3.4 | 25.9 | 7.4 | -9.5 | 2.3 | -1.0
O=C(NC1CCCC1)c1ccc2nc(-c3ccco3)c(-c3ccco3)nc2c1 | -41.2 | -9.6 | 100.6* | 28.7 | 1.9 | 4.0
O=C(N/N=C/c1ccc(-c2ccc(Cl)c(C(=O)O)c2)o1)c1cc2c(ccc3ccccc32)o1 | -42.3 | 2.9 | 109.7* | 95.6* | 1.1 | nt
N#CC(c1ccc(Cl)cc1)N1CCOCC1 (centres undefined) | 6.6 | 0.0 | 4.0 | -13.4 | 1.8 | 2.0
COc1ccc(-c2cnnc(N/N=C/c3ccc(O)c(O)c3)n2)cc1 | 6.8 | -3.2 | 45.8 | -93.3 | 73.2 | -9.0
O=C(c1cccnc1)N1CCN(Cc2ccc3c(c2)OCO3)CC1 | -12.9 | -1.6 | 10.6 | 61.0* | -0.4 | -2.0
CC(=O)NC1(C(F)(F)F)C(=O)Nc2c1c(=O)[nH]c(=O)n2CC(C)C (centres undefined) | -29.6 | -0.1 | -0.4 | -12.4 | 0.1 | 2.0
Cc1sc2nc(CN(Cc3cccs3)C(=O)NC3CCCCC3)[nH]c(=O)c2c1C | 21.4 | 0.4 | 5.5 | 8.2 | 0.4 | 0.0
CCc1ccc(CNc2ccc(N3CCN(C(C)=O)CC3)cc2)cc1 | -3.8 | -1.7 | 21.1 | -17.7 | 0.0 | 1.0
COc1ccc(-c2cnnc(N/N=C/c3ccc(O)cc3)n2)cc1 | -10.0 | 2.7 | 88.1* | 25.4 | 0.6 | 0.0
COc1ccc(N=c2oc3cc(O)ccc3cc2C(=O)Nc2ccccn2)cc1OC | -118.1 | -2.8 | 52.9* | 5.3 | 3.3 | 4.0
Cc1ccccc1/C=N/Nc1nc2ccccc2[nH]1 | 34.1 | 8.2 | 13.0 | -30.4 | 38.1 | -2.0
Cc1cccc(NC(=O)CN2C(=O)S/C(=C\c3ccc(-c4cccc(C(=O)O)c4C)o3)C2=O)c1 | -53.0 | 1.5 | 13.6 | -18.0 | 26.2 | 0.0
CC1CCc2c(sc3ncnc(N4CCN(S(=O)(=O)c5cccc6nonc56)CC4)c23)C1 (centres undefined) | nt | -0.8 | nt | nt | -0.1 | nt
COc1ccc(/C=C2\SC(=O)NC2=S)cc1OC | -5.4 | 1.8 | 64.3* | -62.5 | 62.2 | 23.0
CCN1CCN(Cc2ccc(NC(=O)c3ccc(C)c(NC(=O)C4=NN(c5ccccc5)C(=O)C4)c3)cc2C(F)(F)F)CC1 | -16.1 | 2.4 | 63.2* | -57.7 | 60.0 | nt
N#Cc1c(Cl)cccc1Oc1ccc(S(=O)(=O)Nc2ccccc2)cc1 | 51.0* | 1.1 | 12.4 | 16.5 | 1.2 | nt
COc1cc(/C=C2/SC(=S)NC2=O)ccc1OS(=O)(=O)c1ccc(C)cc1 | 62.9* | 0.5 | 97.6* | 81.5* | 0.2 | -10.0
CCN(CC)c1ccc(CNc2nc3ccccc3n2C)cc1 | -5.4 | 5.1 | 11.0 | 96.8* | -0.3 | nt
O=C(c1ccc([N+](=O)[O-])cc1)N1CCC(Cc2ccccc2)CC1 | 10.0 | 1.6 | 8.4 | 5.0 | 0.4 | 0.0
COc1ccc(C2C(C#N)=C(N)OC3=C2C(=O)CC(C)C3)c(OC)c1OC (centres undefined) | -12.4 | 0.5 | 17.6 | 52.5* | 0.0 | -6.0
CN1CC(=O)N(CC(=O)N2CCC(Cc3ccccc3)CC2)C1=O | -20.0 | 0.0 | -5.5 | -15.3 | 4.1 | 0.0
O=C(Nc1cccc2ccccc12)N1N=CCC1c1ccccc1 (centres undefined) | 20.1 | 64.4* | 29.5 | 5.2 | -0.3 | nt
Cc1nc2ccc(NC(=O)c3cccc(S(=O)(=O)N4CC(C)OC(C)C4)c3)cc2s1 (centres undefined) | -9.1 | -1.3 | -4.9 | -25.7 | 0.3 | -3.0

Assay outcomes: PubChem BioAssay, several laboratories
